Assay outcomes as filed in PubChem BioAssay.
TWEAK-Fn14 inh: blocks TWEAK-Fn14 interaction in a reporter cell assay. TWEAK-stimulated Fn14 reporter cells, luciferase luminescence, 8 h. inhibition, % at 10 µM. 360,000 compounds, 2% hits. AID 1159606; in the data active = inhibition above about 50%
CF NFkB block: blocks PAF-induced NF-kB reporter in cystic fibrosis cells; AID 588850; KKLEB NF-kB-GFP reporter, GFP fluorescence overnight; inhibition, % at 5 µM; 360,000 compounds, 0.86% hits;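 active = at least 50% inhibition at 5 µM, scaled per plate between neutral and stimulator controls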;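 also: PAF is a Pseudomonas aeruginosa culture filtrate used as stimulus; plate controls were PAF-stimulated DMSO wells for no effect and unstimulated DMSO wells for full effect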
HIF-2a block: inhibitors of HIF-2a. inhibition, % at 18.8 µM. 360,000 compounds, 0.72% hits. 786-0 RCC cells HIF-2a reporter, luciferase luminescence, overnight;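 active = inhibition of the luminescence signal of 40% or more relative to plate controls, in a single-dose primary screen at 18.75 µM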
TROY NFkB inh: TROY signaling inhibition; Q293 LMP1-TROYcd NF-kB luciferase reporter, 4 h; inhibition, % at 10 µM; 360,000 compounds, 0.98% hits; AID 1347056;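 active = compounds whose plate-normalised and pattern-corrected inhibition of the luciferase reporter signal at the single screening dose is 50% or more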
Peg3 prom inh: reduces Peg3 promoter-driven luciferase expression in HeLa; 360,000 compounds, 1.7% hits; inhibition, % at 20 µM; HeLa PEG-Prom luciferase reporter, luminescence, overnight;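 active = inhibition of at least 50% at 20 µM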
KKLEB tox: reduces viability of KKLEB cystic fibrosis airway cells | KKLEB CF airway cells viability, ATPlite luminescence, overnight; hits give low values; cells stimulated with P. aeruginosa culture filtrate | activity change (cytotoxicity), % at 5 µM | 360,000 compounds, 0.36% hits | AID 602141;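 active = corrected activity change at or below -50% at 5 µM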
The depositor's hits bear a star; . = not tested or not shown; ! = repeats disagree. Shown are actives, neighbours in structure and some others; about 3.9% of the full set was active somewhere.

SMILES	TWEAK-Fn14 inh	CF NFkB block	HIF-2a block	TROY NFkB inh	Peg3 prom inh	KKLEB tox
Cc1ccccc1C(=O)Nc1cccc(NC(=O)c2ccc(-c3ccc(Br)cc3)o2)c1	-18	44	-20	-7	9	-53*
CC(C)(C)c1ccc(Cn2c(=N)n(CC(O)c3ccco3)c3ccccc32)cc1 (configuration not stated)	69*	25	1	54*	105*	-22
O=C(COC(=O)c1ccc(O)cc1)NCCC1=CCCCC1	0	-9	4	10	0	0
CC(=O)c1c(C)oc2c1C(=O)c1ccccc1C2=O	24	86*	17	28	42	-26
CCOC(=O)[C@@H]1[C@H]2COc3cc(OC)ccc3[C@@H]2N2C(=O)N(c3ccc(OC)cc3)C(=O)[C@]12C	-5	13	9	8	6	-4
CCc1c(C)sc(NC(=O)c2cc(-c3cc(OC)ccc3OC)on2)c1C#N	-39	40	16	1	12	-70*
COc1ccc(N=C2S/C(=C\c3ccc(N4CCOCC4)o3)C(=O)N2CCc2c[nH]c3ccccc23)cc1	97*	-9	92*	16	101*	-16
CCOC(=O)c1c(-c2ccccc2)csc1NC(=O)CSc1nnc(C)s1	79*	6	18	38	10	-17
CN1C(=O)C(C)(C)c2cc(S(=O)(=O)N3CCC(C(=O)NCc4ccc(Cl)cc4)CC3)ccc21	1	-11	-1	19	12	-11
CSCCC(NS(=O)(=O)c1ccc2c(c1)OCCO2)C(=O)N(C)Cc1ccc(C)cc1 (configuration not stated)	15	6	14	1	18	-13
COc1cc(-c2cc(NC=O)c3ncc(-c4ccccc4)n3c2)cc(OC)c1OC	25	3	-66	2	51*	-14
Cc1ccc2nc(-c3cccc(N)c3)oc2c1	78*	-15	-8	36	-53	-16
NC(CCc1ccccc1)c1csc(Nc2ccc(C(F)(F)F)cn2)n1 (configuration not stated)	-17	18	15	-8	110*	-12
CCCCn1cnc2c(sc3nc4c(cc32)CSC(C)(C)C4)c1=O	31	2	-145	38	-313	3
CCNC(=O)N(C)c1nncnc1C(=O)NC	5	2	8	-32	9	0
CC(C)NC(=S)NC(=O)c1ccc(-c2ccccc2)cc1	25	-7	-184	-16	-105	12
O=C(O)c1ccc(N=Nc2c(O)[nH]c3cc(Cl)ccc23)cc1	55*	-35	-275	-61	-192	9
COc1cc(/C=C/C(=O)OCC(=O)Nc2ccccc2Sc2ccc(Cl)cc2)ccc1O	36	2	7	52*	7	-3
Cc1ccc(C(=O)CCS(=O)(=O)c2ccc(F)cc2)cc1	4	32	7	3	60*	-11
N#CCCn1ccc(NC(=O)c2ccc(Cl)cc2)n1	67*	-4	-55	.	-23	20
N#CC(C#N)=NNc1ccc2cn[nH]c2c1	92*	79*	3	62*	23	-8
COc1ccccc1/C=C/C(=O)/C=C/c1ccccc1O	88*	-7	-12	-16	101*	-13
COc1cccc(NC(=O)CN(C)C(=O)c2c(-c3c(F)cccc3Cl)noc2C)c1	2	19	-5	-9	3	12
COc1cc(C(=O)NC(=S)Nc2csc(-c3ccc(F)cc3)n2)cc(OC)c1OC	10	10	5	56*	-15	-3
CC1(Oc2cccc(Cl)c2)CCN(Cc2ccc(OC(F)(F)F)cc2)C1 (configuration not stated)	2	21	1	4	-11	-12
SMILES	TWEAK-Fn14 inh	CF NFkB block	HIF-2a block	TROY NFkB inh	Peg3 prom inh	KKLEB tox
Cc1cc(C)cc(OCc2nc3ncc(Br)cc3[nH]2)c1	4	35	18	19	21	-50*
CCC(=O)[C@@]1(C)[C@H](C)C[C@H]2[C@@H]3CCC4=CC(=O)C=C[C@]4(C)[C@H]3[C@@H](O)C[C@@]21C	-4	72*	22	19	9	39
CC(=O)c1ccc(-c2cnc3c(NC=O)cc(-c4ccc(N5CCN(C)CC5)cc4)cn23)cc1	-55	-8	-73	46	-101	-18
COC(=O)C[C@@H]1C=C[C@@H](NC(=O)NC2CCCC2)[C@@H](CO)O1	.	.	2	.	.	.
Cc1cc(OCCn2nc(C(=O)O)c3ccccc3c2=O)ccc1C(C)C	17	2	-20	42	-14	-14
COc1cccc(OC)c1C(=O)OCC(=O)NCc1ccco1	5	-7	16	-19	6	-7
CC(=O)N(CCc1ccccc1C)Cc1cc2cc3c(cc2[nH]c1=O)OCO3	100*	5	16	.	7	-5
O=C(NNc1nc2ccccc2s1)c1ccccc1F	3	-2	-72	69*	-45	-2
COC(=O)c1c(O)cc(=O)n2c1CCCCC2	2	2	11	-17	-6	0
CCOC(=O)C(CC)/C(C)=N\NC(=O)CCC(=O)Nc1ccc(Cl)cc1Cl (configuration not stated)	-6	-4	10	-9	-2	10
COc1ccc(COC(=O)CN2C(=O)NC3(CCCC3)C2=O)cc1F	-4	1	1	-15	-11	-13
CN(Cc1ccc(Cl)cc1)C(=O)c1ccc2ccccc2n1	5	5	0	-9	3	-2
O=C(N/N=C/c1ccco1)c1cc(-c2cccc(Br)c2)nc2ccccc12	77*	-31	-74	48	-7	0
Nc1ccccc1Nc1cccc(C(F)(F)F)c1	50*	22	21	19	21	-5
CC1CCCN(c2ccc3nc4ccccc4c(=O)n3n2)C1 (configuration not stated)	37	-10	-64	66*	-18	-19
C=CCn1c(CNS(=O)(=O)c2ccc(Cl)cc2)n[nH]c1=S	5	-15	5	2	9	6
S=C(NN=C1C2CC3CC(C2)CC1C3)Nc1ccccc1	94*	5	37	75*	-53	-1
COc1ccc(F)cc1-c1cc(NC=O)c2ncc(-c3cccc(C(=O)N(C)C)c3)n2c1	14	12	12	-10	42	-11
NC(=O)c1cccc(Nc2nc(C(N)Cc3ccc(C(F)(F)F)cc3)cs2)n1 (configuration not stated)	-34	-11	-14	4	27	-10
NC(=O)CSc1nnc(-c2ccc(S(=O)(=O)N3CCOCC3)cc2)n1Cc1ccccc1	7	-13	9	-15	9	1
CC(C)(C)C1CCC(CN2C(Nc3ccccc3)=NC[C@@H]2Cc2ccccc2)CC1 (some centres not stated)	-28	10	8	18	95*	-12
Cc1ccccc1C(=O)NC1CCN(C(=O)NCc2ccccc2)CC1	1	0	0	-19	13	2
Cc1cc(C)c(C#N)c(SCc2cn3ccccc3n2)n1	41	12	-142	54*	-171	-3
OC[C@@H]1CN(Cc2ccc(F)cc2)C[C@H](n2cnc3c(NC4CC4)ncnc32)O1	-17	3	4	0	-8	-4
O=C(Nc1ccc(Cl)cc1)Nc1nnc(-c2ccncc2)s1	81*	84*	-9	41	64*	-89*
